Rows were chosen to be rich in hits. Some 21% of all compounds tested hit in one or more screens of this group.
Cycloheximide cs: counter-screen for Shiga toxin inhibitors: cycloheximide protein synthesis inhibition; 300,000 compounds, 12% hits; AID 2314; cell reporter, cycloheximide protein synthesis inhibition counterscreen; max response, %; in the data active = max response mostly above about 13%, no sharp cut-off; inactive = mostly below about 14%; note: read at 38.3 µM for the half of the compounds with a filed dose; 0% is about no effect
AMA1 RON2 block: disrupts binding of P. falciparum AMA1 to RON2; Potency, µM (highest dose often 58.2 µM), without a hit: top-dose activity change, negative = inhibition, actives largely listed as inhibitors; AlphaScreen AMA1-biotinylated RON2 peptide binding; 360,000 compounds, 0.2% hits; AID 720542;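 note: potency is the fitted concentration of half-maximal effect; 0% = vehicle wells and -100% = peptide control; nearly all actives have a fitted effect of over 45% in size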
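AMA1 (3D7) with his tag at 25 nM final met compounds first, then biotinylated RON2 peptide at 25 nM; detection used donor plus acceptor beads, 10 µg/mL apiece, read by AlphaScreen after 30 min at room temperature.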
HCV inh: blocks hepatitis C virus | Huh7.5.1 HCVcc-Cre infection, luciferase reporter, 44 h | Potency, µM (highest dose often 41.8 µM), for inactives: at the highest dose activity change, negative = inhibition, hits mostly inhibitors | 340,000 compounds, 3.4% hits | AID 651820; note: potency is the fitted concentration of half-maximal effect; % is set by controls: 0 for no effect and ±100 for the full control effect
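A cell-based infection assay in which seeded cells (1,000 per well) receive test compound after 4 h, are inoculated with HCVcc-Cre at approximately 0.5 moi, and are incubated 44 h before luminescence detection.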
Pf growth 48h: inhibits P. falciparum growth in the first generation, 48 h; P. falciparum luciferase growth in erythrocytes, 48 h; Potency, µM (doses to about 28.7 µM), for inactives: at the highest dose activity change, negative = inhibition, hits mostly inhibitors; 310,000 compounds, 5.9% hits; AID 504832; note: potency is the fitted concentration of half-maximal effect; % is set by controls: 0 for no effect and ±100 for the full control effect
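Erythrocytes infected with P. falciparum carrying an integrated firefly luciferase reporter (2% hematocrit, 0.1% parasitemia final) were exposed to compounds in RPMI 1640 with 0.5% Albumax at 37 C, 5% CO2. Growth inhibition was scored as reduced luminescence.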
Pf growth 96h: P. falciparum growth inhibition at 96 hours. 320,000 compounds, 6.9% hits. P. falciparum luciferase reporter growth, 96 h. Potency, µM (doses to about 28.7 µM), for the others: top-dose activity change, negative = inhibition, usual class: inhibitors; note: potency is the fitted concentration of half-maximal effect; % is set by controls: 0 for no effect and ±100 for the full control effect
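P. falciparum expressing integrated firefly luciferase, in erythrocytes at 2% hematocrit, 0.05% parasitemia, incubated with compounds 96 h at 37 C, 5% CO2. Growth inhibition read as loss of luminescence; two-generation exposure targets delayed-death apicoplast inhibitors.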
Shiga toxin inh: inhibitors of Shiga toxin in Vero cells | 290,000 compounds, 9.2% hits | Vero cells, Shiga toxin protein synthesis inhibition reporter | inhibition, % at 38.7 µM | AID 2315; in the data active = inhibition mostly above about 28%, no sharp cut-off; inactive = mostly below about 43%; note: 0% is about no effect
The depositor's hits bear a star; ? = inconclusive; / = not tested or not shown; [ ] = another dose, or the depositor's remark. Unless noted, calls come from the whole dose curve; as a rule, active = well fitted curve in the direction sought with a large enough effect; inconclusive = small, poorly fitted or top-dose-only effect, or another doubt; inactive = no such curve, though single readings can be large; an effect the other way counts as inactive or inconclusive.

SMILES	Cycloheximide cs	AMA1 RON2 block	HCV inh	Pf growth 48h	Pf growth 96h	Shiga toxin inh
Cc1cccc(NC(=O)Cc2noc3ccccc23)c1	48*	0%	?	207%	262%	74*
COC(=O)C1=C(N)Oc2cc(C)n(Cc3cccnc3)c(=O)c2C1c1ccc(OC)c(OC)c1 (configuration not stated)	2	22%	6%	-18%	-13%	-3
CCc1ccc(S(=O)(=O)/N=C2\C=C(NS(=O)(=O)c3ccccc3)C(=O)c3ccccc32)cc1	30*	-14%	-27%	30%	-10%	44*
CCOc1ccc2nc(SCC(=O)Nc3nonc3C)[nH]c2c1	10	-19%	20%	26%	?	45
Cc1cccc(COc2coc(CN3CCN(C(=O)c4ccco4)CC3)cc2=O)c1	/	0%	-9%	?	12µM*	/
Nc1nc(CSCCO)nc(Nc2ccc(F)cc2)n1	25*	-13%	15%	33%	59%	-3
Oc1ccccc1C1N=C(c2ccccc2)NC(c2ccccc2)=N1	1	-7%	-8%	/	1.7µM*	-15
COC(=O)C1=CN(c2cccc(OCc3ccccc3)c2)C(N)=C(C#N)C1c1cccc(F)c1 (configuration not stated)	/	-6%	/	/	/	/
O=C(O)/C=C/C(=O)Nc1ccccc1-c1ccccc1NC(=O)/C=C/C(=O)O	-1	0%	26%	0%	?	-5
O=C(Nc1scc(-c2ccccc2)c1C(=O)O)c1ccc(F)cc1	24*	-3%	16%	30%	6%	20*
CC(=O)OCC1OC(n2ccc3ccccc32)C(OC(C)=O)C(OC(C)=O)C1OC(C)=O (configuration not stated)	-2	0%	12%	11%	/	-2
CCOC(=O)c1c(S(=O)(=O)NCC(=O)Nc2ccc(OC)cc2)c(C)n(C)c1C	1	-10%	13%	15%	2%	10
Cn1c(=N)n(CC(=O)C(C)(C)C)c2ccccc21	27*	-12%	2%	?	16%	148*
O=S(=O)(O)O	/	/	/	-11%	-20%	/
O=C(Nc1nc(-c2ccncc2)cs1)c1ccc(S(=O)(=O)N2CCOCC2)cc1	-6	-1%	-22%	?	?	25
O=C(Nc1ccc(C(=O)O)cc1)Nc1cccc2ccccc12	4	-11%	17%	0%	-8%	9
CCOC(=O)Nc1ccc2c(COC(=O)C(NS(=O)(=O)c3ccc(Cl)cc3)C(C)O)cc(=O)oc2c1 (configuration not stated)	/	-12%	?	/	/	/
COc1cccc(C(=O)/C=C/c2ccc(OCC#N)c(OC)c2)c1	39*	-5%	?	-26%	?	16*
CC(C)(C)c1ccc(NC(=O)N2CCCN(c3ccc([N+](=O)[O-])cn3)CC2)cc1	10	-15%	-76%	8.3µM*	?	-3
Nc1nccc(/C=C/c2ccc(Cl)cc2)n1	44*	9%	-26%	241%	106%	72*
O=C(C1=C[C@@H](c2ccccc2)C[C@@H](OCCCCO)O1)N1CCN(Cc2ccc3c(c2)OCO3)CC1	-3	-8%	-8%	?	?	-24
COc1cc(CCC(=O)Nc2cc(Cl)ccc2N2CCN(C)CC2)cc(OC)c1OC	3	-7%	?	12µM*	/	3
C=CCn1c(=N)n(CC(=O)c2ccc(OC)cc2)c2ccccc21	-2	1%	6%	?	-25%	20
Cc1ccc(C(=O)NCCN2C3=NC[C@H](Cc4ccc(O)cc4)N3C[C@H]2Cc2ccc(O)cc2)cc1Br	-6	-26%	-7%[8.37 µM]	4.1µM*	2.9µM*	-10
O=C(OCC(=O)N(C1CCCCC1)C1CCCCC1)c1ccc(O)cc1	-1	0%	9%	8.3µM*	?	-4
SMILES	Cycloheximide cs	AMA1 RON2 block	HCV inh	Pf growth 48h	Pf growth 96h	Shiga toxin inh
COc1ccc(CCNC(=O)c2cc(-c3ccccc3)c(N3CCOCC3)s2)c(OC)c1OC	-1	-11%	10µM*	?	?	-1
S=C(NN=Cc1ccccn1)N(Cc1ccccn1)Cc1ccccn1	/	-21%	1.3µM*	/	/	/
COc1ccc(NC(=O)CC2C(=O)N(c3cccc(OC)c3)C(=O)N2Cc2ccco2)cc1 (configuration not stated)	5	0%	-15%	-4%	9.3µM*	-1
O=C(COC(=O)CCC(=O)c1cccs1)Nc1cccc(F)c1	/	4%	20%	-6%	-13%	/
CC(C)=CCC[C@H](C)C[C@@H]1Cc2[nH][nH]c(=O)c2[C@@H](c2ccc(F)cc2)O1	/	112%	/	/	/	/
COC(=O)C[C@@H]1CC[C@@H](NC(C)=O)[C@@H](CO)O1	/	1%	/	/	/	/
CCc1sc(C(=O)Nc2cccc(-n3cnnn3)c2)cc1C	/	-3%	?	?	?	/
Cc1c(N)cccc1Cl	-6	0%	5%	/	/	-9
COCC(C)NCc1cccc2ccccc12 (configuration not stated)	-2	-17%	-23%	17%	4.7µM*	-10
CN(C)CCN(Cc1ccccc1)C(=O)c1[nH]c(C(F)(F)F)nc1-c1ccccc1	/	-4%	/	/	/	/
O=C1C=C(c2ccccc2)C[C@H](c2cccs2)[C@H]1n1cnc([N+](=O)[O-])c1	1	-1%	-29%	13µM*	?	-4
CC(=O)N(Cc1ccco1)Cc1cc2cccc(C)c2n2nnnc12	-3	/	/	-15%	?	-7
Cc1ccc(NC(=O)c2ccc(CSc3ccccn3)cc2)c(O)c1	10	0%	?	1.5µM*	3.7µM*	27
COc1ccc(C2=Nc3ccccc3N(C(=O)c3ccc(C(F)(F)F)cc3)C2C(=O)Nc2ccc3c(c2)OCCO3)cc1 (configuration not stated)	/	-5%	/	/	/	/
Cc1cc(N=NC(=O)c2ccccc2O)c2ccccc2c1O	40*	-14%	?	55%	?	126*
Cc1oc(=O)oc1CN1CCN(c2cc3c(cc2F)c(=O)c(C(=O)O)c2n3C(C)S2)CC1 (configuration not stated)	/	/	/	2.4µM*	1.7µM*	/
